# Assay outcomes: PubChem BioAssay, Pan Lab, Icahn School of Medicine at Mount Sinai
# Only a selection was taken, and hits are over-represented in it overall.
# RBX1-CUL1 inh = inhibitors of human ROC1-CUL1 ubiquitin ligase activity | in vitro K48 di-Ub FRET, acceptor:donor ratio, 45 min | inhibition, % at 10 µM | hit rate 0.6% among 140,000; in the data active = inhibition above about 25%
# * = called active by the depositor.
SMILES,RBX1-CUL1 inh
O=C1NN(c2cccc(F)c2)C(=O)/C1=C\c1cccc(OC(=O)c2cccs2)c1,27*
Cn1c2cccc3cccc(c32)[n+]2nc3c(cc12)c1cccc2cccc3c21,95*
O=c1[nH]c(CSc2ccc(Cl)cc2)nc2sc3c(c12)CCCC3,8
CCOC(=O)c1c2c(n(Cc3ccccc3)c1C)C(=O)c1ccc(Br)cc1-2,2
COC(=O)c1c(NC(C)=O)sc2cc(C)ccc12,-7
CC(=O)c1ccccc(OC(=O)c2ccccc2)c1=O,81*
CN(c1ccccc1)c1ccc(/C=C2\C(=O)NN(c3ccccc3)C2=O)cc1,31*
COc1cc(/C=C2\C(=O)NN(c3ccccc3)C2=O)cc(Cl)c1OCCCOc1cccc(C)c1,23
CCc1noc(C)c1C(=O)N1CCC(CCC(=O)N(C)Cc2ccccc2)CC1,6
Cc1sc2nc(-c3ccc(-c4ccc(C(=O)O)cc4)o3)[nH]c(=O)c2c1C,-2
O=C(CCN1C(=O)/C(=C\c2ccc(Br)cc2)SC1=S)Nc1nccs1,-2
Cc1cccc(C(=O)NCCC2=CCCCC2)c1,5
CCOc1cc(C2C3=C(CC(C)(C)CC3=O)N(CCC(=O)O)C3=C2C(=O)CC(C)(C)C3)ccc1OCc1cccc2ccccc12,-2
O=C(O)CNS(=O)(=O)c1cccc2ccccc12,7
CCOc1ccc(-c2nn(-c3ccccc3)cc2C2C(C(=O)OCCOC)=C(C)N=C(C)C2C(=O)OCCOC)cc1C (centres undefined),1
CCOC(=O)C1C(=O)/C(=C/c2ccc(N(CC)CC)cc2)SC1=NC(=O)c1ccc(C)cc1 (centres undefined),14
CC(C)c1cc(/C=C2\OC(=O)c3ccccc32)cc(C(C)C)c1O,-9
CCOC(=O)c1c2c(n(CC(=O)c3ccc(Br)cc3)c1C)C(=O)C(=O)c1ccccc1-2,-3
CCc1ccc(N2NC(=O)/C(=C/c3ccc(-c4ccc(S(=O)(=O)Nc5nccs5)cc4)o3)C2=O)cc1,93*
O=C(Nc1nc(-c2ccc(Br)cc2)cs1)c1cccc(I)c1,5
O=C(Sc1nc2ccccc2s1)c1c[nH]c2ccccc12,9
CCc1ccc(C)c(OC(=O)c2ccc(C)cc2)c1,-7
O=C(O)c1ccc(-c2ccc(/C=C3\SC(=O)N(CC(=O)N4CCOCC4)C3=O)o2)cc1Cl,-1
CCN(CC)c1ccc(C2C3C(=O)CCCC3=NC3=NC(=O)NC(=O)C32)cc1 (centres undefined),-2
O=C(O)COc1ccc(/C=C2\SC(=O)N(c3cccc(Cl)c3)C2=O)cc1,-10
SMILES,RBX1-CUL1 inh
CCOC(=O)C1C(C)=NC(=S)NC1c1ccc(OCC(=O)Nc2ccccc2OC)c(OCC)c1 (centres undefined),-6
CCOCC(=O)Nc1ccccc1C(=O)O,103*
CC1=NN(c2ccccc2)C(=O)/C1=C/c1cccc(OC2CSC2)c1,32*
C=CCOC(=O)c1cc(-c2ccc(/C=C3/C(=O)NN(c4ccc(F)c(Cl)c4)C3=O)o2)ccc1Cl,1
O=S(=O)(Nc1cc(Sc2nnnn2-c2ccccc2)c(O)c2ccccc12)c1ccccc1,5
O=C1CCCC(=NNC(=O)c2ccccc2Br)C1,6
CC(=O)c1sc(N2C(=O)C(=O)C(C(=O)c3cc4ccccc4o3)C2c2cccc(Cl)c2)nc1C (centres undefined),-3
O=C1CC(c2ccco2)CC(=O)C1=C1SC2=C(SCc3ccccc3CS2)S1 (centres undefined),-5
Cc1cc(C(=O)N2CCN(S(=O)(=O)c3ccc(F)cc3)CC2)c(C)o1,5
Cc1ccc2c(c1)C(Cl)c1ccccc1CS2 (centres undefined),4
CC(C)(C)c1ccc(-c2nnc(-c3ccccc3)n2-c2ccccc2)cc1,-2
Cc1ccccc1C(=O)Nc1ccc(C(=O)NNC(=O)[C@@H]2CCCC[C@@H]2C(=O)O)cc1,4
O=C1C(Cl)=C(N2CCN(S(=O)(=O)c3ccc(F)cc3)CC2)C(=O)c2ccccc21,64*
O=C1NC(=O)N(c2ccc(F)cc2)C2=NC(C3CCCCC3)=NC(C(F)(F)F)(C(F)(F)F)C12 (centres undefined),-8
O=c1/c(=C\c2cc(Cl)ccc2O)sc2n1C(c1ccccc1)C1=C(N=2)c2ccccc2CC1 (centres undefined),-5
O=C1NC(=O)C(N=Nc2ccc([N+](=O)[O-])cc2)C(=O)N1,7
COC(=O)c1cc(NC(=O)CN2CCCCCC2)cc(C(=O)OC)c1,2
Cc1ccc(NC(=O)CN2C(=O)S/C(=C\c3ccccn3)C2=O)cc1C,0
CCCCCC(=O)NC(=S)Nc1ccc2nn(-c3ccc(CCCC)cc3)nc2c1,-3
COc1ccc(-c2csc(N/N=C/c3c4ccccc4cc4ccccc34)n2)cc1,1
COc1ccccc1C1C2=C(N=c3s/c(=C\c4ccccc4O)c(=O)n31)c1ccccc1CC2 (centres undefined),-7
O=C1/C(=C\c2ccc(-c3ccc(Cl)c(Cl)c3)o2)SC(=Nc2ccccc2)N1Cc1ccco1,1
COc1ccc(C2C3=C(N=c4s/c(=C/c5ccc(O)c([N+](=O)[O-])c5)c(=O)n42)c2ccccc2CC3)cc1 (centres undefined),44*
Cc1ccc(N=C2N=C3CC(C)(C)CC4=CC5(C)CC(C)(C)CC(C5)(S2)C43)cc1 (centres undefined),2
O=C(O)c1cc2c3c(c1)C1C=CCC1C(c1ccccc1Cl)N3CC1CC=CC21 (centres undefined),101*
CC(=O)Nc1cccc(C(=O)N2CCOC(CCc3ccccc3)C2)c1 (centres undefined),3
COc1ccccc1NC(=O)c1c(NCc2ccc(C)o2)sc2c1CCCCC2,24
CCn1c(C)nc([N+](=O)[O-])c1Cl,6
CCOC(=O)C1(C(=O)OCC)Cc2ccsc2-c2sccc2C1,1
